Measured values from PubChem BioAssay (NCI).
Compounds without any hit were thinned out: in the full panel of roughly 83,000, 20% have a hit.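 Assay: single dose, 48 h. Readout: percent growth (0 = no net growth; negative = cell death). Active: <10.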 Calls of active or inactive are those of the source.

test system: HL-60(TB) leukemia; assay: NCI-60 one-dose screen, 48 h (100 = growth as untreated, 0 = no growth, -100 = all killed); conditions: 10 µM unless noted

Compound	growth
COc1cc([C@@H]2c3cc4c(cc3[C@H](SC(=N)N)[C@H]3COC(=O)[C@H]23)OCO4)cc(OC)c1OC	-18.8% (active)
Nc1ncnc2c1c(-c1ccc(Oc3ccccc3)cc1)nn2C[C@H]1SSC[C@H]1O	-31.9% (active)
OCCNc1nc(NCCO)nc(Nc2ccc(C3=NN(c4cc(Cl)cc(Cl)c4)C(c4ccccc4)C3)cc2)n1 (stereo not given)	61.7% (inactive)
COc1ccc(CN2C(=O)/C(=C\C(=O)c3ccc(OCCN4CCCC4)cc3)c3ccccc32)cc1	4.86% (active)
O=[N+]([O-])c1cc(CCl)ccc1OCCBr	119% (inactive)
CC/C(=C\c1ccc(N(C)C)cc1)c1nc2ccccc2c(=O)[nH]1	179% (inactive)
CN1CCN(c2ccc3nc4c(nc3c2C(F)(F)F)C(=O)c2ncccc2C4=O)CC1	-50.4% (active)
O=C(C(=O)N1CCCC1)c1cn(CCCn2cc(C(=O)C(=O)N3CCCC3)c3cc(Br)ccc32)c2ccc(Br)cc12	86.5% (inactive)
C[C@H]1[C@H](C)CC[C@]2(CO)CC[C@]3(C)C(=CC[C@@H]4[C@@]5(C)Cc6c([nH]c7ccccc67)C(C)(C)[C@@H]5CC[C@]43C)[C@H]12	81.7% (inactive)
CC(C)(C)C(=O)CCCCCCCC/C=C/CCCC(O)c1ccco1 (stereo not given)	75% (inactive)
O=C1CC(N2C(=O)/C(=C/C(Cl)=C\c3ccc([N+](=O)[O-])cc3)SC2=S)C(=O)N1c1ccc(O)cc1 (stereo not given)	-18.7% (active)
CC(=O)O[C@H]1CC[C@@]2(C)[C@@H](CC[C@@H]3[C@@H]2CC[C@@]2(C)[C@H]3CC[C@]2(O)C(C)=O)C1	93.5% (inactive)
Cc1nn(-c2cccc(Cl)c2)c(C)c1N=Nc1ccc(Br)cc1	77.9% (inactive)
COc1ccc(C=C2c3ccccc3-c3ccccc32)cc1	23.6% (inactive)
Cc1ccccc1CC(N)C(=O)O (stereo not given)	103% (inactive)
C=C1CC[C@@H]2[C@](C)(COC(C)=O)[C@H](OC(C)=O)CC[C@@]2(C)[C@@H]1CC(Nc1ccc(S(=O)(=O)Nc2ncccn2)cc1)C1=CCOC1=O (stereo not given in full)	-17.2% (active)
Cn1c2ccc(Cl)cc2c2nn(C(=O)c3ccccc3)c(=O)nc21	113% (inactive)
O=c1cc(CSc2nnc(SCc3cc(=O)oc4c3ccc3ccccc34)o2)c2ccc3ccccc3c2o1	97.8% (inactive)

Compound	growth
CC/C(=C(/c1ccc(O)cc1)c1ccc(OCCN2CCCCC2)cc1)c1ccc(OC)cc1	81.6% (inactive)
O=C(Nc1ccc2ncnc(Nc3cccc(C(F)(F)F)c3)c2c1)c1cccs1	47.9% (inactive)
COc1cc([N+](=O)[O-])c2ncccc2c1O	72.1% (inactive)
Cc1ccc(S(=O)(=O)OCC(=O)Nc2ccc(C(=O)O)c(O)c2)cc1	60.4% (inactive)
CC(C)CSc1ncnc2nc[nH]c12	133% (inactive)
C[C@H](c1nc2ccc(C#N)cc2[nH]1)[C@H]1CC[C@H]2[C@@H]3CCC4=CC(=O)CC[C@]4(C)[C@H]3CC[C@]12C	56.3% (inactive)
C=CC(=O)Nc1cc2c(Nc3ccc(F)c(Cl)c3)ncnc2cc1C#CC(C)(C)N1CCN(C)CC1	-47.6% (active)
COc1cc(NCc2cn(-c3ccc(C(=O)O)cc3)nc2-c2ccc(C(=O)O)cc2)cc(OC)c1OC	120% (inactive)
CCN(CC)CCNc1ccc(CO)c2sc3ccccc3c(=O)c12	60.8% (inactive)
C[N+](C)=c1ccc2nc3c(cc(NCCCNc4cc5oc6cc(=[N+](C)C)ccc-6nc5c5ccccc45)c4ccccc43)oc-2c1	-7.2% (active)
Oc1ccc(-c2nc3ccccc3s2)cc1CN(Cc1ccccn1)Cc1ccccn1	1.27% (active)
COc1cc2nc(-c3ccc(-c4nn[nH]n4)cc3)[nH]c(=O)c2cc1OC	93.8% (inactive)
COc1cc(C(N)=O)cc(OC)c1OC	96.6% (inactive)
COC(=O)c1cc(Nc2ccc(O)c3c2C(=O)c2c([N+](=O)[O-])ccc(O)c2C3=O)cc(C(=O)OC)c1	62.3% (inactive)
COc1cc2ncnc(-n3ncc4cc(NC(=O)Nc5ccc(Cl)c(C)c5)ccc43)c2cc1OC	114% (inactive)
CCCCc1nc(Cl)c(C2CC(c3ccc(S(N)(=O)=O)cc3)=NN2c2ccc(C#N)cc2)[nH]1 (stereo not given)	92.7% (inactive)
O=C(NCCCNc1nccc(-n2ccc3cccnc32)n1)c1c(F)cccc1F	102% (inactive)
